Measurements: the supplement of paper PMC8387472
Structures can show the parent of a compound that is named as a salt. ± gives the standard deviation of the averaged measurements.

Tested on: mESC LDLR-Dup GFP reporter (SpCas9 MH-deletion repair)
Test: fraction of GFP+ cells relative to DMSO control (fold change); higher = more MH-deletion repair to in-frame LDLR (or more editing)
Details: 2 µM; 7 days post-transfection

Structure (SMILES)	fraction of GFP+ cells
CS(=O)(=O)OCCCCOS(C)(=O)=O [Busulfan]	1.36 ± 0.93
C[C@@H]1COCCN1c1cc(C2([S@](C)(=N)=O)CC2)nc(-c2cc[nH]c3nccc2-3)n1	0.429 ± 0.24
Cc1ncc([N+](=O)[O-])n1CCO [Metronidazole]	0.96 ± 0.35
O=S(=O)(N=Cc1c(O)ccc2ccccc12)c1cccs1	1.15 ± 0.65
CN(C)Cc1ccc(-c2nc3cccc4c3n2CCNC4=O)cc1	0.517 ± 0.015
CNC(=O)c1nn(C)c2c1C(C)(C)Cc1cnc(Nc3ccc(N4CCN(C)CC4)cc3)nc1-2	0.352 ± 0.06
O=CN1CC/C(=C/c2ccc3c(c2)OCO3)C1=O	0.833 ± 0.28
Cc1cn([C@H]2O[C@@H](CO)[C@H](O)[C@H]2F)c(=O)[nH]c1=O [Clevudine]	0.898 ± 0.28
CN(C)CCCCC(=O)Nc1ccc(NC(=S)NC(=O)c2ccc(C(C)(C)C)cc2)cc1 [Tenovin-6]	0.625 ± 0.2
CCN1/C(=C/C(C)=O)Sc2ccc(OC)cc21	0.802 ± 0.095
O=C1NCCc2[nH]c(-c3ccncc3)cc21	1.61 ± 0.078
COc1cc(OCc2cccc(-c3ccccc3)c2C)cc(OC)c1CN1CCCC[C@H]1C(=O)O [pd-1/pd-l1 inhibitor 1]	0.898 ± 0.35
C[C@@H](N)[C@H]1CC[C@H](C(=O)Nc2ccncc2)CC1	1.31 ± 0.91
O=C(O)CCCc1ccccc1 [Sodium Phenylbutyrate]	0.708 ± 0.082
O=C(CCCCCCC(=O)Nc1ccc([C@H]2O[C@@H](CSc3nc(-c4ccccc4)c(-c4ccccc4)o3)C[C@@H](c3ccc(CO)cc3)O2)cc1)NO [Tubacin]	0.972 ± 0.16
CC(C)(CNC(=O)c1cccc(-c2noc(C(F)(F)F)n2)c1)c1coc(-c2ccccc2)n1	0.849 ± 0.2
COc1ccc(Cn2ccc3ccc(C(=O)NO)cc32)cc1	0.5 ± 0.072
CNCc1ccc(-c2cc(-c3nc(-c4ccc(S(=O)(=O)C(C)C)cc4)cnc3N)on2)cc1	0.301 ± 0.12
Nc1nc(Nc2ccc(S(N)(=O)=O)cc2)nn1C(=O)c1c(F)cccc1F	1 ± 0.15
Cn1nnc2c(C(N)=O)ncn2c1=O [Temozolomide]	0.998 ± 0.33

Structure (SMILES)	fraction of GFP+ cells
CN(C)c1ccc(-c2nc3ncc(Cl)c(N4CCN(CC(=O)Nc5nccs5)CC4)c3[nH]2)cc1	0.872 ± 0.39
Nc1[nH]cnc2ncnc1-2 [Adenine sulfate]	1.1 ± 0.025
COc1ccc(S(=O)(=O)NCc2ccc(C(=O)NCCc3ccc(Cl)cn3)cc2)cc1	0.936 ± 0.16
C[C@H](Oc1cc(-c2cnn(C3CCNCC3)c2)cnc1N)c1c(Cl)ccc(F)c1Cl [(S)-crizotinib]	0.94 ± 0.18
CC(=O)NCC(=O)N1[C@@H]2CC[C@H]1c1ccc(Nc3ncc(C(F)(F)F)c(NC4CCC4)n3)cc12	1.27 ± 0.73
Cc1cn([C@H]2C[C@H](N=[N+]=[N-])[C@@H](CO)O2)c(=O)[nH]c1=O [Zidovudine]	1.09 ± 0.18
NC(=O)c1ccc(I)c([N+](=O)[O-])c1 [Iniparib (BSI-201)]	1.03 ± 0.039
COc1cccc2oc(-c3ccccc3)cc(=O)c12 [5-methoxyflavone]	0.869 ± 0.26
O=C(O)c1cc(=O)[nH]c(=O)[nH]1 [Orotic acid (6-Carboxyuracil)]	0.847 ± 0.26
C#CCC(Cc1cnc2nc(N)nc(N)c2n1)c1ccc(C(=O)N[C@@H](CCC(=O)O)C(=O)O)cc1 (some centres undefined) [Pralatrexate]	1.43 ± 0.46
CO[C@@H]1[C@@H](OC(N)=O)[C@@H](O)[C@H](Oc2ccc3c(O)c(NC(=O)c4ccc(O)c(CC=C(C)C)c4)c(=O)oc3c2C)OC1(C)C [Novobiocin Sodium]	1.09 ± 0.072
CN(CCOc1ccc(CC2SC(=O)NC2=O)cc1)c1ccccn1 (centres undefined) [Rosiglitazone maleate]	1.52 ± 0.23
Cc1nc(-c2cccnc2)sc1C(=O)Nc1ccccc1-c1cn2c(CN3CCOCC3)csc2n1	1.34 ± 0.54
O=C(Nc1ccccc1-c1cn2c(CN3CC[C@@H](O)C3)csc2n1)c1ccc2ccccc2c1	1.45 ± 0.4
Cc1cc(Cl)ccc1OCCCC(=O)NO [Droxinostat]	0.706 ± 0.06
CCn1cc(C(=O)O)c(=O)c2ccc(C)nc21 [Nalidixic acid]	1.08 ± 0.015
O=C(O)c1cc2cccc([N+](=O)[O-])c2[nH]1	1.04 ± 0.19
O=C(NO)c1cccc(C(=O)NCCc2ccccc2)c1	0.743 ± 0.17
O=c1[nH]nc2c3c(cccc13)N=C(CN1Cc3ccccc3C1)N2	0.38 ± 0.041
